GPR151 ag = activators of human GPR151, primary screen, cell-based, PathHunter beta-arrestin, luminescence | actives 1% (n = 650,000) | PathHunter beta-arrestin GPR151 cells | G-protein coupled receptor 151 (Homo sapiens), Q8TDV0 | activation, % at 11.2 µM; in the data active = activation above about 4.9%
TEAD-YAP block = TEAD-YAP interaction inhibition, primary screen, TEAD-YAP interaction inhibitor project, luminescence, HEK-TIYL cells; TEAD-Gal4/YAP UAS-luciferase luminescence; inhibition, % at 9.12 µM; actives 1.4% (n = 640,000); in the data active = inhibition above about 32%
FBW7 act = FBW7 E3 ligase activators, primary screen, biochemical, AlphaScreen, human | F-box/WD repeat-containing protein 7 (Homo sapiens), Q969H0 | AlphaScreen FBW7–phospho-cyclin E peptide binding, activator screen | normalized activity (activation), % at 26.1 µM | actives 0.13% (n = 650,000) | AID 1259310, 2017; in the data active = normalized activity above about 1.9%;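 note: purified mutant Fbw7 with reduced substrate affinity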
Target sequence (Q969H0 whole entry, looked up): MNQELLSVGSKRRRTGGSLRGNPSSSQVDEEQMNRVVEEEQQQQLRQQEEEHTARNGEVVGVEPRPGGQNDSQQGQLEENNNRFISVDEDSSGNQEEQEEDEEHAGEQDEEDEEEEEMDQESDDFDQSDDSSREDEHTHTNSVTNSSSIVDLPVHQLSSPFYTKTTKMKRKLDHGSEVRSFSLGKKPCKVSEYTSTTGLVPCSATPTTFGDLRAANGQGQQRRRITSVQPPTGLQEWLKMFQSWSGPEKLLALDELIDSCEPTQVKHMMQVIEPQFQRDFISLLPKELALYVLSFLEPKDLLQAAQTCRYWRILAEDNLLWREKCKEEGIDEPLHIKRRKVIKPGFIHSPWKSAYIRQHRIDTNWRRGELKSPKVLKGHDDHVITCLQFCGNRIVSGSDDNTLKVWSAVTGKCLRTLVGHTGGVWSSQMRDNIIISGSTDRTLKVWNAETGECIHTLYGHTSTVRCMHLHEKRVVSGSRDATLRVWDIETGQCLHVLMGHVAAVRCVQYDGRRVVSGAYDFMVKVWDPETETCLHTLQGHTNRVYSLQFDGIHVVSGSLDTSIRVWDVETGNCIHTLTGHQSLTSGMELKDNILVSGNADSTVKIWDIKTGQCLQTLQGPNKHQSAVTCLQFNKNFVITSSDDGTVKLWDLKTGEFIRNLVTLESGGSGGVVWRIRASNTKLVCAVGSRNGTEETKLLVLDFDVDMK
MITF primary = MITF inhibitors, primary screen, biochemical, AlphaScreen, human; AlphaScreen MITF homodimerization, bead proximity signal; inhibition, % at 2.6 µM; actives 0.91% (n = 650,000); AID 1259374, 2018; in the data active = inhibition above about 50%
A number is an active result; i = inactive; nt = no result given. Most compounds without a hit are left out; they make up all but 3.4% or so of the library.

SMILES | GPR151 ag | TEAD-YAP block | FBW7 act | MITF primary
CCN(CC)c1ccc(CNC(C)C(O)c2ccccc2)cc1 (stereo unspecified) | i | 53 | i | i
O=C1NC(=S)N(c2ccc(Cl)cc2)C(=O)/C1=C\c1ccc([N+](=O)[O-])o1 | i | i | i | 68.2
Cc1cc(C)c(C2=CCNCC2)cc1C | i | i | i | i
Cc1ccc(-c2nc(CSCC(=O)N3CCC4(CC3)OCCO4)c(C)o2)cc1 | i | 49.9 | i | i
O=C(O)COc1ccccc1/C=C1\C(=O)NC(=O)N(c2ccc(O)cc2)C1=O | i | i | i | 75.1
Cc1ccn2c(CNC(C)Cc3ncccc3C)c(C(=O)N3CCCCCC3)nc2c1 (stereo unspecified) | i | i | i | i
COc1cc(/C=C/c2nc3ccccc3c(=O)n2-c2ccc(C)cc2)cc(Br)c1O | i | i | i | i
CC(C)(C)n1cc(C(=O)c2ccc3ccccc3c2O)cn1 | i | 49.6 | i | i
CC1=CC(=C2C(=O)NC(=S)NC2=O)C=C(C(F)(F)F)N1Cc1ccccc1 | i | 51.6 | i | i
O=C(Oc1ccc([N+](=O)[O-])c2cccnc12)c1cccc(S(=O)(=O)N2CCOCC2)c1 | i | i | i | 72
CCOC(=O)C1C2NC(=S)N(c3cccc(Cl)c3)C1(C)Oc1ccc(Br)cc12 (stereo unspecified) | i | i | i | i
Cc1ccc(-n2c(/C=C/c3sccc3C)nc3ccccc3c2=O)cc1 | i | i | i | i
CC(C)N1CC=C(c2c[nH]c3ccccc23)CC1 | i | 36.8 | i | i
N#CC(C#N)=NNc1ccc(-c2ccccc2)cc1 | i | 43.9 | i | i
Cc1[nH]c2ccccc2c1CCN | i | i | 2.1 | i
CCCCCC[C@H]1C(=O)O[C@H](C)[C@H](NC(=O)c2cccc(NC=O)c2O)C(=O)O[C@@H](C)[C@@H]1OC(=O)CC(C)C | i | 49.5 | i | i
O=c1cccc2n1CC1CC2CN(C(=S)Nc2cccc(Br)c2)C1 (stereo unspecified) | i | i | i | i
O=c1[nH]c(=O)n(Cc2ccccc2Cl)c(O)c1/C=C1\C=CC=N1 | i | 51.6 | i | i
C[C@H](N)[C@H](O)c1ccccc1 | i | i | i | i
COc1ccc(O)c(CN2CCN(Cc3ccccc3Br)CC2)c1 | i | i | i | i
CC/C(=C\c1sc2ccc(OC)cc2[n+]1CC)SC (tested in a mixture with another compound) | i | i | i | i
O=C(Nc1ccc(Cl)cc1)c1ccc(S(=O)(=O)N(CCCl)CCCl)cc1 | i | i | i | i
O=C1NC(=O)C(=Cc2ccc([N+](=O)[O-])o2)C(=O)N1 | i | i | i | 79
c1ccc(C2=NN(c3ccccc3)N(c3ccccc3)N2)cc1 | i | 76.3 | i | i
CN1CCN(Cc2cccc3ccccc23)CC1 | i | i | i | i
SMILES | GPR151 ag | TEAD-YAP block | FBW7 act | MITF primary
CC(=O)Oc1ccc(/C=C/c2cc(OC(C)=O)cc(OC(C)=O)c2)cc1 | i | 96 | i | i
COC(=O)Nc1nc2ccccc2[nH]1 | i | 35 | i | i
CC1CCN(Cc2ccc(NC(=O)CCc3nc(C4=CCN(C)CC4)no3)cc2)CC1 | i | i | 3.9 | i
CCOC(=O)C12OC1(c1ccc(CC)cc1)C(=O)c1ccccc1C2=O (stereo unspecified) | i | 37 | i | i
COc1cc(/C=C2\C(=O)NC(=O)N(c3ccc([N+](=O)[O-])cc3)C2=O)ccc1OCC(=O)O | i | i | i | i
CCCOc1ccc(C2SCC(=O)Nc3c2c(=O)[nH]n3C(C)C)cc1 (stereo unspecified) | i | i | i | i
C=CCOC(=O)C1C2NC(=S)NC1(C)Oc1c(OC)cccc12 (stereo unspecified) | i | i | i | i
CC(=O)c1ccc(N2CCN(Cc3cccc(Cl)c3)CC2)cc1 | i | i | i | i
CC(C)=CCC[C@]1(C)C=Cc2c(O)c3c(c(CC=C(C)C)c2O1)O[C@]12C(=CC4C[C@@H]1C(C)(C)O[C@@]2(C/C=C(/C)C(=O)O)C4=O)C3=O | i | 75.2 | i | i
COc1ccc(-c2nc(CSCC(=O)N3CCC4(CC3)OCCO4)c(C)o2)cc1OC | i | i | i | i
Cc1cc2nc(NC(=O)c3ccn(C(C)C)n3)sc2cc1C | i | i | i | i
COc1ccc(CNCCc2ccc3c(c2)OCO3)cc1 | i | i | i | i
CC(N)[C@H](O)c1ccc(O)c(O)c1 (stereo partly specified) | i | i | i | 89.1
COc1ccc(CN2CCN(C(=O)COc3ccccc3)CC2)cc1OC | i | i | i | i
CC(NCCc1ccccc1)c1nc2ccccc2c(=O)[nH]1 (stereo unspecified) | i | i | i | i
CN1CCN(c2cccc3c2C(=O)c2ccccc2C3=O)CC1 | i | 37 | i | i
O=C1NC(=O)N(c2cccc3ccccc23)C(=O)/C1=C\c1ccco1 | i | i | i | 78
Cc1cccc(CN2CCN(C(C)C)CC2)c1 | i | i | i | i
CCOc1ccc(-c2nc(CSCC(=O)N3CCC4(CC3)OCCO4)c(C)o2)cc1 | i | 53.0 | i | i
CC(C)=CCCC1(C)C=Cc2c(O)c3c(c(CC=C(C)C)c2O1)OC12C(=CC4CC1C(C)(C)OC2(C/C=C(\C)C(N)=O)C4=O)C3=O (stereo unspecified) | i | 38 | i | i
COC(=O)C1(C#N)CC2c3ccccc3C1c1ccccc12 (stereo unspecified) | i | i | i | i
CCN(CC)C1=NC(=[N+](CC)CC)c2ccccc21 | i | 74.0 | i | i
COc1ccc(OC)c(CNCCc2c[nH]c3ccccc23)c1 | i | i | i | 64.5
COc1cc(OC)c(OC)cc1CNCCc1ccc(Cl)cc1 | i | i | i | i
Clc1cccc(N2CCN(Cc3ccccc3)CC2)c1 | i | i | i | i
SMILES | GPR151 ag | TEAD-YAP block | FBW7 act | MITF primary
O=C(c1ccccc1Cl)c1cc([N+](=O)[O-])ccc1-n1cccc1 | i | 51 | i | i
CC(C)N(C(=O)CCl)c1ccccc1 | i | 33 | i | i
CC(=O)c1ccc(N2CCN(Cc3cccc(O)c3)CC2)cc1 | i | i | i | i
O=C1NC(=O)N(c2ccc(Br)cc2)C(=O)/C1=C/c1ccc(O)c(O)c1 | i | i | i | 89.6
CC(=O)Oc1ccc(P(C)(C)=S)cc1 | i | i | i | i
COc1ccc(NC(=S)NC(NC(=O)CF)C(Cl)(Cl)Cl)cc1 (stereo unspecified) | i | i | i | i
N#Cc1cc2oc3ccc4ccccc4c3c3ccc4ccccc4c3oc2cc1C#N | i | i | i | i
COc1cc(C=C2C(=O)NC(=S)NC2=O)ccc1OCc1cccc(C(=O)O)c1 | i | 85 | i | i
COc1ccc(CC(C)NCc2ccc(F)cc2)cc1 (stereo unspecified) | i | i | i | i
